Data from the supplement of paper PMC8728848.
The entries come from a sample that favours the strongest signals as a whole.

Tests used:
Test in all cases: glycan array binding signal (z-score within array); higher = stronger binding
Details in all cases: glycan notation: IUPAC condensed, linker removed
[1] = target: Fuc(a1-2)Gal(b1-4)Glc
Procedure, shortened: (§1)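 Glycan array data came from 3228 arrays in the Consortium for Functional Glycomics database, and only arrays with an available protein sequence were kept. Glycan names were put into IUPAC-condensed notation, and columns mapping to the same glycan were averaged. The binding signal is a within-array Z-score, averaged across arrays of one protein sequence run at different concentrations or buffers and across linkers. A negative Z-score can be read as non-binding.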

[2] = target: Fuc(a1-2)Gal(b1-4)GlcNAc
Procedure, shortened: as §1

[3] = target: Fuc(a1-2)Gal(b1-4)GlcNAc(b1-3)GalNAc
Procedure, shortened: as §1

[4] = target: Fuc(a1-2)Gal(b1-4)GlcNAc(b1-3)[Fuc(a1-3)[Gal(b1-4)]GlcNAc(b1-6)]Gal(b1-4)Glc
Procedure, shortened: as §1

[5] = target: Fuc(a1-2)Gal(b1-4)[Fuc(a1-3)]GlcNAc(b1-2)[Fuc(a1-2)Gal(b1-4)[Fuc(a1-3)]GlcNAc(b1-4)]Man(a1-3)[Fuc(a1-2)Gal(b1-4)[Fuc(a1-3)]GlcNAc(b1-2)Man(a1-6)]Man(b1-4)GlcNAc(b1-4)GlcNAc
Procedure, shortened: as §1

[6] = target: Fuc(a1-2)Gal(b1-4)[Fuc(a1-3)]GlcNAc(b1-3)Gal(b1-4)[Fuc(a1-3)]GlcNAc(b1-3)Gal(b1-4)[Fuc(a1-3)]GlcNAc
Procedure, shortened: as §1

[7] = target: Fuc(a1-2)[Gal(a1-3)]Gal(b1-3)GlcNAc(b1-6)GalNAc
Procedure, shortened: as §1

[8] = target: Fuc(a1-2)[Gal(a1-3)]Gal(b1-4)GlcNAc(b1-3)[Fuc(a1-2)[Gal(a1-3)]Gal(b1-4)GlcNAc(b1-6)]GalNAc
Procedure, shortened: as §1

[9] = target: Fuc(a1-2)[GalNAc(a1-3)]Gal(b1-3)GlcNAc
Procedure, shortened: as §1

[10] = target: Fuc(a1-2)[GalNAc(a1-3)]Gal(b1-4)GlcNAc(b1-2)Man
Procedure, shortened: as §1

[11] = target: Fuc(a1-2)[GalNAc(a1-3)]Gal(b1-4)[Fuc(a1-3)]GlcNAc(b1-3)GalNAc
Procedure, shortened: as §1

[12] = target: Fuc(a1-3)[Gal(b1-4)]Glc6S
Procedure, shortened: as §1

[13] = target: Fuc(a1-3)[Gal(b1-4)]GlcNAc(b1-2)Man
Procedure, shortened: as §1

[14] = target: Fuc(a1-4)GlcNAc
Procedure, shortened: as §1

[15] = target: Gal(a1-3)Gal(b1-3)GlcNAc
Procedure, shortened: as §1

[16] = target: Gal(b1-4)GlcNAc(b1-2)Man(a1-6)Man(b1-4)GlcNAc(b1-4)GlcNAc
Procedure, shortened: as §1

[17] = target: Gal(b1-4)GlcNAc(b1-3)Gal(b1-4)GlcNAc(b1-3)[Gal(b1-4)GlcNAc(b1-3)Gal(b1-4)GlcNAc(b1-6)]GalNAc
Procedure, shortened: as §1

[18] = target: GalNAc(a1-3)GalNAc
Procedure, shortened: as §1

[19] = target: GalNAc(b1-4)GlcNAc
Procedure, shortened: as §1

[20] = target: GalNAc(b1-4)GlcNAc(b1-2)Man
Procedure, shortened: as §1

[21] = target: GalNAc(b1-4)GlcNAc6S
Procedure, shortened: as §1

[22] = target: GalNAc3S(b1-4)GlcNAc3S
Procedure, shortened: as §1

[23] = target: Glc(b1-4)Glc
Procedure, shortened: as §1

[24] = target: GlcA(b1-6)Gal
Procedure, shortened: as §1

[25] = target: GlcNAc(b1-3)Gal(b1-4)GlcNAc(b1-3)Gal(b1-4)GlcNAc(b1-2)[GlcNAc(b1-3)Gal(b1-4)GlcNAc(b1-3)Gal(b1-4)GlcNAc(b1-6)]Man(a1-6)[GlcNAc(b1-3)Gal(b1-4)GlcNAc(b1-3)Gal(b1-4)GlcNAc(b1-2)Man(a1-3)]Man(b1-4)GlcNAc(b1-4)[Fuc(a1-6)]GlcNAc
Procedure, shortened: as §1

[26] = target: GlcNAc(b1-3)Gal(b1-4)GlcNAc(b1-3)Gal(b1-4)GlcNAc(b1-3)Gal(b1-4)GlcNAc(b1-2)[GlcNAc(b1-3)Gal(b1-4)GlcNAc(b1-3)Gal(b1-4)GlcNAc(b1-3)Gal(b1-4)GlcNAc(b1-6)]Man(a1-6)[GlcNAc(b1-3)Gal(b1-4)GlcNAc(b1-3)Gal(b1-4)GlcNAc(b1-3)Gal(b1-4)GlcNAc(b1-2)Man(a1-3)]Man(b1-4)GlcNAc(b1-4)[Fuc(a1-6)]GlcNAc
Procedure, shortened: as §1

[27] = target: GlcNAc(b1-3)Gal(b1-4)GlcNAc(b1-3)GalNAc
Procedure, shortened: as §1

[28] = target: GlcNAc(b1-3)[GlcNAc(b1-4)][GlcNAc(b1-6)]GlcNAc
Procedure, shortened: as §1

[29] = target: GlcNAc(b1-6)Gal(b1-4)GlcNAc
Procedure, shortened: as §1

[30] = target: Man(a1-3)[Man(a1-6)]Man(b1-4)GlcNAc(b1-4)[Fuc(a1-6)]GlcNAc
Procedure, shortened: as §1

[31] = target: Neu5Ac(a2-3)Gal(b1-3)GalNAc(b1-4)[Neu5Ac(a2-8)Neu5Ac(a2-3)]Gal(b1-4)Glc
Procedure, shortened: as §1

[32] = target: Neu5Ac(a2-3)Gal(b1-4)GlcNAc(b1-2)[Neu5Ac(a2-3)Gal(b1-4)GlcNAc(b1-4)]Man(a1-3)[GlcNAc(b1-4)][Neu5Ac(a2-3)Gal(b1-4)GlcNAc(b1-4)Man(a1-6)]Man(b1-4)GlcNAc(b1-4)GlcNAc
Procedure, shortened: as §1

[33] = target: Neu5Ac(a2-3)Gal(b1-4)[Fuc(a1-3)]GlcNAc
Procedure, shortened: as §1

[34] = target: Neu5Ac(a2-3)Gal(b1-4)[Fuc(a1-3)]GlcNAc6S
Procedure, shortened: as §1

[35] = target: Neu5Ac(a2-6)Gal(b1-4)GlcNAc(b1-2)Man(a1-3)[Neu5Ac(a2-6)Gal(b1-4)GlcNAc(b1-2)Man(a1-6)]Man(b1-4)GlcNAc(b1-4)[Fuc(a1-6)]GlcNAc
Procedure, shortened: as §1

[36] = target: Neu5Ac(a2-6)Gal(b1-4)GlcNAc(b1-2)Man(a1-6)[Gal(b1-4)GlcNAc(b1-2)Man(a1-3)]Man(b1-4)GlcNAc(b1-4)GlcNAc
Procedure, shortened: as §1

[37] = target: Neu5Ac(a2-6)Gal(b1-4)GlcNAc(b1-3)Gal(b1-4)GlcNAc(b1-3)GalNAc
Procedure, shortened: as §1

[38] = target: Neu5Ac(a2-8)Neu5Ac(a2-3)Gal(b1-3)GalNAc(b1-4)[Neu5Ac(a2-3)]Gal(b1-4)Glc
Procedure, shortened: as §1

[39] = target: Neu5Ac(a2-8)Neu5Ac(a2-3)[Gal(b1-3)GalNAc(b1-4)]Gal(b1-4)Glc
Procedure, shortened: as §1

[40] = target: Neu5Ac(b2-6)GalNAc
Procedure, shortened: as §1

[41] = target: Neu5Ac9Ac(a2-3)Gal(b1-3)GlcNAc
Procedure, shortened: as §1

[42] = target: Neu5Gc(a2-3)Gal(b1-4)GlcNAc(b1-3)Gal(b1-4)GlcNAc(b1-2)Man(a1-3)[Neu5Gc(a2-3)Gal(b1-4)GlcNAc(b1-3)Gal(b1-4)GlcNAc(b1-2)Man(a1-6)]Man(b1-4)GlcNAc(b1-4)GlcNAc
Procedure, shortened: as §1

[43] = target: Neu5Gc(a2-6)Gal(b1-4)GlcNAc
Procedure, shortened: as §1

B1: SP16663B-bot-321-25-321 (Bacteroides ovatus) (protein)
chain: DDDDEVTMNSKFYLSTKVFPVDSYEASLSVILKDNSVVVNELQPNYRFVACATERLSKDVKITADSDDNLVSAYNKANDTEYNILPAENYSFTNKTVTIENGESVSGDSIKIELLNVGSLTTEGGYLLPVTISSIEGNNLDALSSNRGVVYLKIQNIHVNVESGQPAEGTLIADRSGWTVKVAPTTRGDAKNLIDGTNSDVARDGGAEYWLTVDIGKVQTLTGIRNKCYASSYSPTAVEVFTSSDGAKWKSIGAVTISKSGTQYIKFSKAVETRYLKYYVKQGPNTVSLTEFDLYAK
[1]
  glycan array binding signal (z-score): -0.653
[2]
  glycan array binding signal (z-score): -0.156
[3]
  glycan array binding signal (z-score): -0.106
[4]
  glycan array binding signal (z-score): -0.632
[5]
  glycan array binding signal (z-score): -0.394
[6]
  glycan array binding signal (z-score): -0.007
[7]
  glycan array binding signal (z-score): -0.437
[8]
  glycan array binding signal (z-score): 1.9
[9]
  glycan array binding signal (z-score): 0.071
[10]
  glycan array binding signal (z-score): 1.04
[11]
  glycan array binding signal (z-score): 0.604
[12]
  glycan array binding signal (z-score): 1.36
[13]
  glycan array binding signal (z-score): 0.558
[14]
  glycan array binding signal (z-score): 21.5
[15]
  glycan array binding signal (z-score): 0.607
[16]
  glycan array binding signal (z-score): -0.62
[17]
  glycan array binding signal (z-score): 1.04
[18]
  glycan array binding signal (z-score): -0.141
[19]
  glycan array binding signal (z-score): 1.29
[20]
  glycan array binding signal (z-score): 1.72
[21]
  glycan array binding signal (z-score): -0.779
[22]
  glycan array binding signal (z-score): -0.087
[23]
  glycan array binding signal (z-score): 0.122
[24]
  glycan array binding signal (z-score): 0.013
[25]
  glycan array binding signal (z-score): 2.65
[26]
  glycan array binding signal (z-score): 1.28
[27]
  glycan array binding signal (z-score): -0.536
[28]
  glycan array binding signal (z-score): -0.112
[29]
  glycan array binding signal (z-score): 1.33
[30]
  glycan array binding signal (z-score): 0.967
[31]
  glycan array binding signal (z-score): 0.469
[32]
  glycan array binding signal (z-score): -0.146
[33]
  glycan array binding signal (z-score): -0.258
[34]
  glycan array binding signal (z-score): -0.406
[35]
  glycan array binding signal (z-score): 0.583
[36]
  glycan array binding signal (z-score): -0.492
[37]
  glycan array binding signal (z-score): -0.34
[38]
  glycan array binding signal (z-score): -0.244
[39]
  glycan array binding signal (z-score): 0.154
[40]
  glycan array binding signal (z-score): -0.878
[41]
  glycan array binding signal (z-score): 0.033
[42]
  glycan array binding signal (z-score): -0.142
[43]
  glycan array binding signal (z-score): 0.696
